Laboratory results as given in the supplement of paper PMC6522484.
± gives the standard deviation of the averaged measurements.

Experiments:
DLD1 [1] = experiment: cell viability (CellTiter-Glo) relative to plate median (fraction of plate median); higher = more viable cells; conditions: 5 µM; treatment time 24 h; reporter: 7TFP
How it was run: (§1)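 Each entry is a luminescence signal normalised to the plate median, averaged over independent replicates. The replicate count was two, and the cells were colorectal cancer lines with stable lentiviral TCF/Wnt firefly luciferase reporters exposed to library compounds at a final 5 µM for 24 h. Firefly luciferase and CellTiterGlo were measured on parallel plates.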

HCT116 = experiment: as above; conditions: 5 µM; treatment time 24 h; reporter: TCF4/Wnt
How it was run: as §1

SW480 [2] = experiment: as above; conditions: 5 µM; treatment time 24 h; reporter: 7TFP
How it was run: as §1

DLD1 [3] = experiment: TCF/Wnt firefly luciferase reporter signal relative to plate median (fraction of plate median); higher = higher Wnt reporter signal; conditions: 5 µM; treatment time 24 h; reporter: 7TFP
How it was run: as §1

SW480 [4] = experiment: as above; conditions: 5 µM; treatment time 24 h; reporter: 7TFP
How it was run: as §1

| Structure (SMILES) | cell viability (DLD1 [1]) | cell viability (HCT116) | cell viability (SW480 [2]) | TCF/Wnt firefly luciferase reporter signal (DLD1 [3]) | TCF/Wnt firefly luciferase reporter signal (SW480 [4]) |
| --- | --- | --- | --- | --- | --- |
| Nc1ccc(C(=O)NCC(=O)O)cc1 | 0.988 ± 0.059 | 0.962 ± 0.069 | 0.98 ± 0.057 | 0.998 ± 0.088 | 0.984 ± 0.12 |
| c1ccc(CN(CC2=NCCN2)c2ccccc2)cc1 | 0.9805 ± 0.0092 | 1.03 ± 0.055 | 1.08 ± 0.021 | 1.18 ± 0.05 | 1.06 ± 0.096 |
| Oc1ccc(/C=C/c2cc(O)cc(O)c2)cc1 | 0.995 ± 0.022 | 1.05 ± 0.042 | 1.03 ± 0.098 | 1.05 ± 0.05 | 0.891 ± 0.059 |
| CC1(C)C(=O)C=C[C@]2(C)[C@H]3CC[C@@]4(C)[C@H](c5ccoc5)OC(=O)[C@H]5O[C@]54[C@]3(C)C(=O)C[C@@H]12 | 1.02 | 0.974 ± 0.023 | 0.97 ± 0.033 | 0.871 ± 0.093 | 0.978 ± 0.025 |
| C=C1C2CCC3(C)C(c4ccoc4)OC(=O)CC13OC1CC(=O)C(C)(C)C(CC(=O)OC)C12C (stereo not given) | 0.97 ± 0.012 | 0.934 ± 0.0099 | 0.925 ± 0.044 | 1.04 ± 0.12 | 1.09 ± 0.13 |
| CC(=O)N(O)CCCCCNC(=O)CC(O)(CC(=O)NCCCCCN(O)C(C)=O)C(=O)O [Arthrobactin] | 0.989 ± 0.03 | 1.06 ± 0.057 | 1.03 ± 0.049 | 0.976 ± 0.12 | 1.06 ± 0.028 |
| CN(C(=O)CN(CCO)CC(=O)N(C)C(C)(C)Cc1ccccc1)C(C)(C)Cc1ccccc1 | 1.01 ± 0.022 | 1.04 ± 0.11 | 1.11 | 1.15 ± 0.05 | 1.025 ± 0.0071 |
| CC(Cc1cccc(C(F)(F)F)c1)NCCOC(=O)c1ccccc1 (stereo not given) | 0.984 ± 0.023 | 0.993 ± 0.011 | 0.955 ± 0.032 | 1.22 ± 0.057 | 1.14 ± 0.021 |
| CC[C@H](c1ccc(O)cc1)[C@@H](CC)c1ccc(O)cc1 | 1.05 ± 0.028 | 1.12 ± 0.078 | 1.04 ± 0.057 | 1.125 ± 0.0071 | 1.09 ± 0.092 |
| OC(CCN1CCCCC1)(c1ccccc1)C1CC2C=CC1C2 (stereo not given) | 0.9145 ± 0.0021 | 1.01 ± 0.12 | 0.947 ± 0.052 | 0.92 ± 0.23 | 0.835 ± 0.028 |
| COc1cc(Cc2cnc(N)nc2N)cc(OC)c1OC | 0.988 ± 0.013 | 1 ± 0.15 | 0.991 ± 0.013 | 1 ± 0.057 | 0.831 ± 0.17 |
| COc1ccc([C@@H]2CC(=O)c3c(O)cc(O)cc3O2)cc1O | 1.01 ± 0.014 | 0.93 ± 0.052 | 0.9885 ± 0.0092 | 1.02 ± 0.11 | 0.982 ± 0.04 |
| Nc1ccc(S(=O)(=O)Nc2ncccn2)cc1 | 0.92 ± 0.032 | 1.04 ± 0.069 | 0.9685 ± 0.0021 | 1.05 ± 0.14 | 1.01 ± 0.083 |
| COC(=O)Nc1nc2cc(Sc3ccccc3)ccc2[nH]1 | 1.01 ± 0.014 | 1.03 | 1.03 ± 0.05 | 0.99 ± 0.071 | 0.995 ± 0.05 |
| O=C1NCC(=O)N2CCCC12 (stereo not given) [Cyclo(glycylprolyl)] | 0.941 ± 0.037 | 0.9365 ± 0.005 | 0.959 ± 0.016 | 1.2 ± 0.085 | 0.978 ± 0.073 |
| CCn1cc(C(=O)O)c(=O)c2ccc(C)nc21 | 0.975 ± 0.16 | 0.9905 ± 0.0078 | 0.975 ± 0.016 | 1.07 ± 0.12 | 1.02 ± 0.028 |
| COC1C(OC(C)=O)C(C)OC(OC2C(Oc3cccc4c(OC(C)=O)c5c(=O)oc6ccc(C)c7c(=O)oc(c34)c5c67)OC(C)C(OC(C)=O)C2OC(C)=O)C1OC(C)=O (stereo not given) [Chartreusin-pentaacetate] | 0.99 ± 0.028 | 1.04 ± 0.14 | 0.932 ± 0.03 | 1.095 ± 0.0071 | 1.1 ± 0.11 |
| CCCCCCCCCCCCCCCC(=O)OC[C@@H](NC(=O)C(Cl)Cl)[C@H](O)c1ccc([N+](=O)[O-])cc1 | 0.96 ± 0.0042 | 0.996 ± 0.02 | 1.01 | 0.971 ± 0.028 | 1.02 ± 0.052 |
| O=c1cc(-c2ccccc2)oc2c(O)c(O)ccc12 | 1.11 ± 0.11 | 0.969 ± 0.039 | 0.98 ± 0.015 | 1.13 ± 0.071 | 1.11 ± 0.057 |
| S=P(N1CC1)(N1CC1)N1CC1 | 0.975 ± 0.036 | 0.928 ± 0.017 | 1.01 ± 0.03 | 0.975 ± 0.03 | 0.93 ± 0.021 |
| COc1ccc2cc1Oc1ccc(cc1)C[C@H]1c3cc(c(OC)cc3CCN1C)Oc1c(OC)c(OC)cc3c1[C@H](C2)N(C)CC3 | 1.04 ± 0.13 | 0.897 ± 0.15 | 1.215 ± 0.0071 | 0.948 ± 0.025 | 0.889 ± 0.071 |
| COC(=O)C[C@H]1C(C)(C)C2(O)OC34CC2C(=O)[C@]1(C)C3CC[C@]1(C)C4=CC(=O)O[C@H]1c1ccoc1 (stereo partly drawn) [8beta-HYDROXYCARAPIN, 3,8-HEMIACETAL] | 1.02 ± 0.014 | 1.07 ± 0.11 | 0.9895 ± 0.0092 | 0.866 ± 0.067 | 0.816 ± 0.019 |
| CC1=C(/C=C/C(C)=C/C=C/C(C)=C/C=C/C=C(C)/C=C/C=C(C)/C=C/C2=C(C)C(=O)[C@@H](O)CC2(C)C)C(C)(C)C[C@H](O)C1=O | 1.05 ± 0.057 | 1.07 ± 0.042 | 1 ± 0.027 | 1.06 ± 0.11 | 0.824 ± 0.099 |
| C[C@H]1CCC/C=C/C(=O)c2c(O)cc(O)cc2CC(=O)O1 [Dehydro-Curvularin] | 0.9905 ± 0.005 | 1.08 ± 0.014 | 1.02 ± 0.03 | 1.095 ± 0.0071 | 1 ± 0.07 |
| COc1cccc(O)c1O | 0.938 ± 0.059 | 0.905 ± 0.11 | 0.942 ± 0.0028 | 0.96 ± 0.099 | 0.978 ± 0.088 |
| NCC(O)CC(=O)O (stereo not given) | 1.035 ± 0.0071 | 1.04 ± 0.09 | 0.965 ± 0.028 | 1.04 ± 0.035 | 1.07 ± 0.035 |
| COc1ccc(C(=O)/C=C/c2ccccc2)cc1 | 0.964 ± 0.0028 | 0.977 ± 0.0085 | 0.972 ± 0.069 | 0.936 ± 0.04 | 0.944 ± 0.15 |
| O=C(O[C@@H]1Cc2c(O)cc(O)cc2O[C@@H]1c1cc(O)c(O)c(O)c1-c1c([C@H]2Oc3cc(O)cc(O)c3C[C@H]2OC(=O)c2cc(O)c(O)c(O)c2)cc(O)c(O)c1O)c1cc(O)c(O)c(O)c1 | 1.08 ± 0.05 | 1.15 ± 0.12 | 1.035 ± 0.0071 | 1.03 ± 0.11 | 1.01 ± 0.047 |
